sPLA2-III inh: Inhibits HGIII-sPLA2 liposome hydrolysis, primary screen. Q9NZ20. QFRET BODIPY PC-A2 liposome hydrolysis, fluorescence. inhibition, % at 12.2 µM. actives 0.56% (n = 370,000). AID 743126;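 active = inhibition above mean plus 3 SD of compounds lying within the high and low control bounds, cut at about 19% in these data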;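 note: 0% = median of test compound wells and 100% = no enzyme DMSO wells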
Target sequence (Q9NZ20 whole entry, looked up): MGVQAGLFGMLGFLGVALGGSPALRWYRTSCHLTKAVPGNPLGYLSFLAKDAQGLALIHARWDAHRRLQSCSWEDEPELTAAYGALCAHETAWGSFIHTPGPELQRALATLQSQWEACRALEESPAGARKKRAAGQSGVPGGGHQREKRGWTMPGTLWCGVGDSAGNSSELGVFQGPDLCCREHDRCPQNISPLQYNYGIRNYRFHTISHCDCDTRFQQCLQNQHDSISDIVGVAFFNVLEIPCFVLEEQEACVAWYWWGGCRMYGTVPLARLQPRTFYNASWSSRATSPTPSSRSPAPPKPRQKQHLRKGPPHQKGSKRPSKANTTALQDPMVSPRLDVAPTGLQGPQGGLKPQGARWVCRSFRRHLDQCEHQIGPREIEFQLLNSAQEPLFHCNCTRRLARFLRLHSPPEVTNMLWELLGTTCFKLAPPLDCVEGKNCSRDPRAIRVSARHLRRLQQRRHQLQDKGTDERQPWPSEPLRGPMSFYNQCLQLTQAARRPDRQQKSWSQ
UBC9 SUMO inh: blocks human SUMOylation mediated by UBC9. P63279. HTRF SUMOylation assay, SAE1/SAE2 + UBC9, in vitro. inhibition, % at 35 µM. actives 0.36% (n = 290,000); in the data active = inhibition above about 50%, passing the limit was not always enough
UBC13 inh: inhibitors of human UBC13 polyubiquitin chain formation; TR-FRET; P61088; actives 0.47% (n = 330,000); AID 485273; inhibition, % at 20 µM; in the data active = inhibition above about 45%, passing the limit was not always enough
NR3A LBD binder: NR3A (human) ligand-binding domain modulation; NR3A LBD differential scanning fluorimetry, Tm shift; 0% = protein alone, 100% = glycine-bound protein; Tm shift relative to glycine control, % at 25 µM; actives 2.5% (n = 340,000); AID 1259313;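 active = melting temperature shift of at least 10% of the positive control shift, at one fixed dose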
Casp3 UBC13 ctr: caspase-3 inhibition (UBC13 counter-screen) | inhibition, % at 20 µM | shares compounds with UBC13 inh | actives 4% (n = 1,400) | Recombinant caspase-3, Caspase-Glo 3/7 luminescence, 60 min;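 active = mean inhibition across replicates above about 26%, limit read from the data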;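 note: plate controls were DMSO with caspase-3 for no effect and DMSO wells lacking enzyme for full effect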
UBC13 conf: human UBC13 polyubiquitin inhibition, confirmed; shares compounds with UBC13 inh; UBC13 polyubiquitination, TR-FRET, biochemical; inhibition, % at 10 µM; actives 68% (n = 1,400); AID 488859; in the data active = inhibition above about 45%
* marks the source's active call; other numbers are inactive results; ? = inconclusive; nt = no result given. An excerpt weighted towards active compounds, which were near 3.3% of everything screened.

SMILES	sPLA2-III inh	UBC9 SUMO inh	UBC13 inh	NR3A LBD binder	Casp3 UBC13 ctr	UBC13 conf
NCCCC[C@@H]1NC(=O)c2cc([N+](=O)[O-])cc(F)c2NCCCC[C@@H](C(N)=O)NC(=O)CNC1=O	8	8	85*	1	-4	77*
C#CCOCCOCCOCCNc1nc(N2CCN(C(=O)[C@H](CCCN=C(N)N)n3cc(C(N)[C@@H](C)CC)nn3)CC2)nc(N2CCN(C(=O)[C@H](CCCCN)n3cc([C@@H](N)CC(N)=O)nn3)CC2)n1 (stereo not given in full)	10	nt	50*	0	-5	44
O=C(Nc1ccncc1)Nc1cccc(F)c1	-10	7	6	14*	nt	nt
CCN(CC)S(=O)(=O)c1ccc(N2CCCC2)c(NS(=O)(=O)c2ccc(F)cc2)c1	-3	6	9	-1	nt	nt
Oc1cc(Nc2cccnc2)cc2cccnc12	0	nt	17	-3	nt	nt
COc1ccc(C(C)(C)C)cc1NC(=O)C1=CC=CN2CCS(=O)(=O)N=C12	3	nt	50*	2	2	9
Cc1ccc(NCCC(=O)c2cccs2)cc1C	7	1	-3	-1	nt	nt
CC/C(=C(\c1ccccc1)c1ccc(OCCN(C)C)cc1)c1ccccc1	2	nt	78*	-1	-1	65*
Cc1ccc(-c2csc3nc4c5ccccc5c(NCCCN(C)C)nn4c(=O)c23)cc1	-11	20	97*	-17	1	100*
CCOc1cc(/C=C/C(=O)Nc2ccc(C(=O)NCCN(CC)CC)cc2)ccc1OCC(C)C	-17	8	78*	0	-2	96*
Cc1ccc2c(c1)c1nc3ccccc3nc1n2C	3	16	53*	3	8	16
C[C@@H]1CCCN1c1ccc2c(c1)O[C@H]1CCN(C1)S2(=O)=O	13	nt	nt	nt	nt	nt
CC(C)C[C@@H]1COc2cc(Br)ccc2S(=O)(=O)N1Cc1cn(CC2CCCCC2)nn1	10	nt	nt	nt	nt	nt
O=C(CSc1nc2ccccc2nc1N1CCCCC1)N1CCN(S(=O)(=O)c2ccccc2)CC1	12	nt	nt	nt	nt	nt
N#Cc1ccc(/C=C2\CC3(OC(=O)c4cccc(F)c4)CCCN2C3)cc1 (stereo not given)	-4	nt	nt	nt	nt	nt
CC(C)(C)C(=O)Nc1nnc(SCc2ccc(F)cc2)s1	-4	2	3	3	nt	nt
CC(=NNC(=O)c1ccncc1)c1ccccc1O	2	nt	nt	-1	nt	nt
Nc1c(N)c2ccccc2oc1=O	0	-3	-2	0	nt	nt
CC(=O)Nc1ccc(C(=O)N/N=C/c2cc(Br)cc(Br)c2O)cc1	13	-15	4	19*	nt	nt
CC(C)(C)OC(=O)NCc1ccccc1/C=C/S(=O)(=O)NC1CCCC1	5	nt	nt	nt	nt	nt
C#CCOCCOCCOCCNc1nc(N2CCN(C(=O)CCCCCCCCCCNC(=O)[C@@H](CCC(=O)O)n3cc(CCCCCN)nn3)CC2)nc(N2CCN(C(=O)CCCCCCCCCCNC(=O)[C@H](CO)n3cc(CCCSC)nn3)CC2)n1	nt	nt	84*	-6	-2	40
COc1ccccc1/C=N/Nc1cc(C)nc2ccc(C)cc12	7	8	-6	-1	nt	nt
C[C@H]1COc2c3ccccc3nn21	6	nt	nt	nt	nt	nt
CCOC(=O)C1=NOC(C(=O)Nc2cc(C)cc(C)c2)(C(=O)C2CC2)C1 (stereo not given)	-3	nt	nt	nt	nt	nt
Cc1ccc(-c2noc(CCC(=O)NCC3CCN(Cc4cccc(C)c4)CC3)n2)cc1	-13	-13	56*	0	-4	70*
SMILES	sPLA2-III inh	UBC9 SUMO inh	UBC13 inh	NR3A LBD binder	Casp3 UBC13 ctr	UBC13 conf
CCCCCc1cc(=O)oc2c(C(CCN3CCCC(C)C3)c3ccc(OC)cc3)c(OC)cc(OC)c12 (stereo not given)	-16	-3	65*	-1	2	53*
COc1ccc(-c2sc3ccccc3c2-c2ccc(OCCN3CCCCC3)cc2)cc1	5	nt	72*	2	-3	?
O/N=C/c1cn(-c2ccccc2)nc1-c1ccc2c(c1)OCCO2	-5	-20	46*	2	-2	48*
COc1ccc(CC(=O)N(C)CC(=O)Nc2ccccc2Cl)cc1S(=O)(=O)N1CCOCC1	10	nt	52*	-3	3	41
COc1ccc(NC(=O)C2CC(=O)N(CCc3ccc(Cl)cc3)C2)cc1 (stereo not given)	-11	8	1	12*	nt	nt
O=C1c2cccc3cccc(c23)C(=O)N1CCN1CCN(CC(O)COc2ccccc2)CC1 (stereo not given)	-2	13	54*	-3	0	16
COC(=O)c1c(NC(=O)c2nc3ccccc3s2)sc2c1CCN(C(C)=O)C2	nt	8	104*	0	-2	94*
CN=C1S/C(=C/c2cc(C)n(-c3ccc(Cl)cc3F)c2C)C(=O)N1C	-3	nt	nt	nt	nt	nt
COC(=O)C1=C(NC(=O)COc2ccc3ccccc3c2)CCS1	-5	6	20	-2	nt	nt
CC(C)(C)c1cc(-c2csc(Nc3ccccc3)[n+]2Cc2ccc(C(=O)O)cc2)cc(C(C)(C)C)c1O	nt	45	-10	-1	nt	nt
O=C(CSc1cc(Cl)ccc1Cl)NCC(=O)Nc1ccc(F)c(F)c1F	-5	-7	71*	-23	-1	79*
CCCC(=O)N(CCN1CCOCC1)c1nc2c(C)cccc2s1	nt	-1	69*	2	-5	73*
C/C(=N\NC(=O)c1nnn(-c2nonc2N)c1CN(C)c1ccccc1)c1cccs1	-9	5	-12	11*	nt	nt
COC(=O)[C@]12C[C@H](CC(=O)NCc3cccc4ccccc34)C(=O)N(Cc3cccc4ccccc34)C1=C[C@H](C(C)C)O[C@@H]2C1CC1	-11	nt	nt	nt	nt	nt
CC(C)c1ccc(NC(=O)O[C@@H]2CC[C@@]34CCCN3C(=O)CCC[C@H]4C2)cc1	-6	nt	nt	nt	nt	nt
COc1cccc2cc3c(nc12)C[C@@H]1CCCC(=O)N2CCC[C@@]12C3	3	nt	nt	nt	nt	nt
COc1cccc(/C=N\NC(=O)c2sc(N)nc2C)c1OC	3	20	105*	-2	15	110*
COc1cc2sc(-c3ccc(S(C)(=O)=O)cc3)c(C(=O)NCCCCO)c2cc1OC	-3	nt	46*	0	3	43
